Test results published in PubChem BioAssay AID624418 (National Center for Advancing Translational Sciences (NCATS), 2012).
The whole screen tested about 410,000 compounds, of which about 530 (0.13%) were called active. Inconclusive results (about 5%) are left out. Calls follow the shape of the dose curve; as a rule, active = well fitted inhibition curve with a large enough effect; inconclusive = small, poorly fitted or top-dose-only effect, or another doubt; inactive = no such curve, though single readings can be large or run the other way. Shown is part of a subset that was picked to be rich in actives.

Assay: qHTS of GLP-1 Receptor Inverse Agonists: Cytotox Screen;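 also: loss of luciferase light is scored as toxicity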
Details: HEK293 cAMP-luciferase reporter cells, luminescence, 24 h; series mostly up to 38.3 µM; activity change, negative = inhibition: at the top concentration
Method in brief: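 1536-well qHTS counterscreen of the MLSMR; 200 cells/uL, 12 h pre-incubation, 23 nL cpd, 24 h at 37 deg C 5% CO2, luciferase detection reagent, 12 min RT, luminescence. Inhibition = undesired.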
% is scaled to controls: 0 for no effect and ±100 for the full control effect; potency is read from the fitted curve at half-maximal effect.

| SMILES | activity change, negative = inhibition | Potency |
| --- | --- | --- |
| COc1ccc(NC(=O)CCCc2nnc3n(CCC(C)C)c(=O)c4sccc4n23)c(OC)c1 | 5.32% (inactive) |  |
| O=C(c1ccc(C(F)(F)F)cc1)N1CCC(c2nc(-c3ccc(S(=O)(=O)N4CCCC4)cc3)no2)CC1 | -10.9% (inactive) |  |
| CCCCN1CC(c2nc3ccccc3n2CCCCOc2ccc(C)cc2C)CC1=O (centres undefined) | -18.1% (inactive) |  |
| Cc1cccc(CSc2nc3ccncc3n2CC(=O)N(C)C2CCCCC2)c1 | 0.871% (inactive) |  |
| CN(Cc1ccccc1)C(=O)c1cn(C)c2ccc(S(=O)(=O)N(C)C3CCCCC3)cc2c1=O | 3.25% (inactive) |  |
| CCCN(C(=O)Cn1cc(S(=O)(=O)N2CCN(c3ccccc3F)CC2)c2ccccc2c1=O)c1cccc(C)c1 | -2.03% (inactive) |  |
| COc1ccc(CCNCc2c(C(=O)O)c(C)n(Cc3cccc(C)c3)c2C)cc1OC | -1.48% (inactive) |  |
| Clc1cccc(-n2ncc3c(NCCc4ccccc4)ncnc32)c1 | -12.3% (inactive) |  |
| CC(C)(C)OC(=O)N1CCC(c2c(C(=O)N3CCN(c4cccc(Cl)c4)CC3)cnn2-c2cccc(Cl)c2)CC1 | 1.54% (inactive) |  |
| CCn1cc(C(=O)NCc2ccc(C)cc2)c(=O)c2cc(S(=O)(=O)N3CCc4ccccc4C3)ccc21 | -11.4% (inactive) |  |
| CC(CNC(=O)c1nnc(Cc2cccc(F)c2)o1)c1ccccc1 (centres undefined) | 0.552% (inactive) |  |
| Cc1cccc(NC(=O)N2CCN(C)c3ncccc32)c1C | 0.303% (inactive) |  |
| COc1cc(/C=C/C(=O)N2CCc3ccccc3C2)cc(OC)c1OC | 3.72% (inactive) |  |
| CCOc1ccc(-c2nonc2NC(=O)c2oc3ccc(CC)cc3c2C)cc1 | -6.03% (inactive) |  |
| CCOc1ccc(C(NC(=O)c2cc(OC)c(OC)c(OC)c2)c2cc(Cl)c3cccnc3c2O)cc1 (centres undefined) | -29% (inactive) |  |
| CC1(C(=O)N/N=C/c2cc3c(cc2Br)OCO3)CC1(Br)Br (centres undefined) | 5.99% (inactive) |  |
| CCCCn1cc(S(=O)(=O)c2ccc(OCC)cc2)c(=O)c2cc(OC)c(OC)cc21 | -4.49% (inactive) |  |
| O=C(NCc1ccccc1Cl)c1cccn1-c1nnc(N2CCCCC2)s1 | -1.65% (inactive) |  |
| CCOc1ccc(N2CC(c3nc4ccccc4n3CCOc3ccc(OC)cc3)CC2=O)cc1 (centres undefined) | -12% (inactive) |  |
| CSc1oc(-c2cccs2)nc1S(=O)(=O)c1ccc(Br)cc1 | 27.9% (inactive) |  |

| SMILES | activity change, negative = inhibition | Potency |
| --- | --- | --- |
| O=C(c1cccs1)c1cn(CCOc2ccc(Cl)cc2)c2ccccc12 | 0.0889% (inactive) |  |
| Cc1ccc2oc3c(c(=O)c2c1)C(c1ccc([N+](=O)[O-])cc1)N(CCCN1CCOCC1)C3=O (centres undefined) | 3.33% (inactive) |  |
| Cc1cn(C)c(CC(=O)NCc2ccc(Cl)cc2)c1C(=O)O | -7.39% (inactive) |  |
| COc1cc(/C=C2/SC(=S)N(Cc3ccccc3)C2=O)cc(OC)c1O |  | 10 µM (active) |
| COc1cccc(Cn2c(SCc3ccc(C(=O)N4CCC(C)CC4)cc3)nc3ccncc32)c1 | -1.45% (inactive) |  |
| Cc1ccc(S(=O)(=O)NCc2nc3nc(C)cc(C)n3n2)cc1 | 2.32% (inactive) |  |
| Cc1ccc(NC(=O)Cn2c(=O)n(-c3ccccc3)c(=O)c3c4c(sc32)CCCC4)cc1 | -4.75% (inactive) |  |
| O=C(NC1CCN(Cc2ccccc2)CC1)c1ccc(Cn2c(=O)c3ccccc3n(Cc3cccc(F)c3)c2=O)cc1 | 10.6% (inactive) |  |
| CCOc1ccc(C(=O)Nc2ccc3nc4c(c(Nc5ccccc5OC)c3c2)CCCC4)cc1 | -22.1% (inactive) |  |
| CC(C)Oc1c(Br)cc(Br)cc1/C=N/NC(N)=S |  | 2.51 µM (active) |
| COc1ccccc1Nc1c2c(nc3ccc(NC(=O)/C=C/c4cc(OC)c(OC)c(OC)c4)cc13)CCCC2 |  | 4.47 µM (active) |
| CCOc1ccc(NC(=O)C2CCN(S(=O)(=O)c3cc(-c4noc(C)n4)ccc3C)CC2)cc1 | -6.45% (inactive) |  |
| COc1cccc(NC(=O)CSc2cc(=O)n(C)c3ccc(Cl)cc23)c1 | 1.69% (inactive) |  |
| CC/C(=N\NC(=S)NC(C)C)c1ccc(OC(F)F)cc1 |  | 4.47 µM (active) |
| CC(=O)N1CCc2cc(S(=O)(=O)NC(Cc3ccccc3)C(=O)NCc3ccc(C)cc3)ccc21 (centres undefined) | -0.157% (inactive) |  |
| CCNC(=O)CC1C(=O)N(c2ccc(F)cc2)C(=O)N1Cc1ccc(C)cc1 (centres undefined) | -12.9% (inactive) |  |
| Cc1nc2c(-c3ccccc3)c(C)nn2c(C)c1CCC(=O)NCCc1ccccc1 | 2.89% (inactive) |  |
| CCN(CCCNC(=O)c1c(C)oc2ncn(CC(C)C)c(=O)c12)Cc1ccccc1 | 1.92% (inactive) |  |
| CCOC(=O)c1[nH]c(C)c(CCC(=O)NCc2ccccc2C)c1C | 2.99% (inactive) |  |
| CCOC(=O)c1cc(-c2ccc(OC)c(S(=O)(=O)Nc3ccc(OC)cc3OC)c2)on1 | 2.54% (inactive) |  |

| SMILES | activity change, negative = inhibition | Potency |
| --- | --- | --- |
| Cc1cc(C)cc(NS(=O)(=O)c2ccc3[nH]cc(C(=O)N4CCCCC4)c(=O)c3c2)c1 | -4.69% (inactive) |  |
| CCC1CCCCN1S(=O)(=O)c1ccc(NC(=O)c2cc(=O)c3ccccc3o2)cc1 (centres undefined) | 2.36% (inactive) |  |
| COc1ccc(N(CC(=O)NCCc2ccc(Cl)cc2)S(=O)(=O)c2c(C)nn(C)c2C)cc1 | -6.46% (inactive) |  |
| Cc1cn(C)c(CC(=O)NCc2ccccc2)c1C(=O)O | 5.49% (inactive) |  |
| COc1ccc(NC(=O)C(c2ccccc2)N2Cc3ccccc3C2=O)cc1 (centres undefined) | 3.88% (inactive) |  |
| Cc1ccc(Nc2nnc(-c3ccc(C)c(S(=O)(=O)N4CCCCC4)c3)c3ccccc23)cc1 | 10.8% (inactive) |  |
| CCCN(CCC)CCCNC(=O)Cn1ncc2c3ccccc3n(Cc3ccccc3)c2c1=O | -1.81% (inactive) |  |
| CCOc1cc(C(=O)NCCc2csc3nc(-c4ccc(C)cc4)nn23)cc(OCC)c1OCC | 7.6% (inactive) |  |
| COc1ccccc1NC(=O)c1cc(C2CC2)nc2c1c(C)nn2-c1ccc(C)cc1 | -5.07% (inactive) |  |
| Cc1cc2c(cc1S(=O)(=O)CCC(=O)Nc1ccc(OC(F)(F)F)cc1)OCC(=O)N2 | -12.7% (inactive) |  |
| CNc1ccc(-c2nc(-c3ccco3)no2)cc1[N+](=O)[O-] | 2.51% (inactive) |  |
| COc1ccc2c(c1)c(N1CCCC1=O)c(C(=O)Nc1ccccc1C(F)(F)F)n2C | -1.4% (inactive) |  |
| O=C(NCCc1ccc(Cl)cc1)c1ccc2c(c1)N(Cc1ccc(F)cc1)C(=O)CS2 | -10.6% (inactive) |  |
| Cc1ccc(CNC(=O)CCc2c(C)nc3c(c(C)nn3-c3ccccc3)c2C)cc1 | 12.6% (inactive) |  |
| Cc1cc(C)cc(NC(=O)CCS(=O)(=O)c2cc3c4c(c2)CCN4C(=O)CC3)c1 | 1.12% (inactive) |  |
| CCc1ccc(NC(=O)c2cc(S(=O)(=O)N3CCCC(C)C3)cn2C)cc1 (centres undefined) | -16.5% (inactive) |  |
| CCN(CC)S(=O)(=O)c1ccc(C(=O)N=c2sc3cccc(OC)c3n2C)cc1 | 5.63% (inactive) |  |
| CCOC(=O)Cn1c(=O)n(C2CCCCC2)c2nc(-c3cccc(OC)c3)nc(C(N)=O)c21 | 1.53% (inactive) |  |
| CC(C)CC(=O)NCC(c1ccc2c(c1)OCO2)N1CCN(c2ccc(F)cc2)CC1 (centres undefined) | 0.505% (inactive) |  |
